Measurements: ChEMBL document CHEMBL1157539, “Thousands of chemical starting points for antimalarial lead identification” (Nature, 2010)

Tests used:
Type in all cases: functional
Plasmodium falciparum [1] = assay: GSK_TCMDC: Inhibition of Plasmodium falciparum 3D7 in whole red blood cells, using parasite LDH activity as an index of growth. Test compounds present at 2uM
Plasmodium falciparum [2] = assay: GSK_TCMDC: Inhibition of Plasmodium falciparum Dd2 in whole red blood cells, using parasite LDH activity as an index of growth. Test compounds present at 2uM
HepG2 = assay: GSK_TCMDC: Percent inhibition of human HepG2 cell line. Test compounds present at 10uM.

| Structure (SMILES) | Inhibition (Plasmodium falciparum [1]) | Inhibition (Plasmodium falciparum [2]) | Inhibition (HepG2) |
| --- | --- | --- | --- |
| Cc1cccc2nc(-c3cccc(-c4ccc(NC(=O)C(=O)c5cccn5C)cc4)c3)[nH]c12 | 100% | 46% | 45% |
| COc1cc2nc(N3CCN(C(=O)c4ccco4)CC3)nc(NCc3ccccc3)c2cc1OC | 100% | 99% | 16% |
| CCN(CC)CCN(Cc1ccc(-c2ccc(C(F)(F)F)cc2)cc1)C(=O)Cn1cc(Cc2cnn(C)c2)c(=O)nc1/C=C/c1ccc(F)cc1.O=C(O)C(O)C(O)C(=O)O | 96% | 91% | 6% |
| CC(C)N1CCC(NC(=O)N2CCCN(c3ncnc4cc(-c5ccccc5)sc34)CC2)CC1.O=C(O)C(F)(F)F | 87% | 11% | 31% |
| CN(CCCN(C)c1cc(NC(=O)c2cccc(F)c2)ccn1)Cc1cccc(O)c1.O=C(O)C(F)(F)F | 92% | 4% | 0% |
| CCc1cc(NCc2ccncc2)nc(Nc2ccc(F)cc2)n1 | 92% | 17% | 8% |
| COC(=O)c1cccc(CNCc2cccc(-c3ccc(-c4nc5cccc(C)c5[nH]4)cc3)c2)c1.O=C(O)C(F)(F)F | 100% | 52% | 3% |
| CC(C)NCc1ccc(-c2cccc(NC(=O)c3cccc(C#N)c3)c2)cc1.O=C(O)C(F)(F)F | 100% | 78% | 9% |
| O=C(/C=C/c1ccc(Cl)c(Cl)c1)NCCCCCN1CCC(NC(=O)Nc2ccc(C(F)(F)F)cc2)CC1 | 94% | 34% | 58% |
| CC(NC(=O)c1ccc(O)c(-c2ccc(Cl)c(Cl)c2)c1)C(=O)NCCN1CCOCC1 (stereo not given) | 87% | 7% | 2% |
